{
  "source": "PubChem BioAssay AID493170",
  "about": "(National Center for Advancing Translational Sciences (NCATS), 2011)",
  "note": "Records with an inconclusive call do not appear. Entries that show only a call come without a potency. Activity calls are given as the source filed them. The call rests on the fitted dose curve; in most records, active means well fitted inhibition curve with a large enough effect; inconclusive means small, poorly fitted or top-dose-only effect, or effect the other way; inactive means flat fitted curve, though single readings scatter. Potency means the concentration at half of the fitted maximal effect.",
  "data": [
    {"target": "Ubiquitin carboxyl-terminal hydrolase 2 (Homo sapiens) (UniProt O75604)", "sequence (O75604 whole entry, looked up)": "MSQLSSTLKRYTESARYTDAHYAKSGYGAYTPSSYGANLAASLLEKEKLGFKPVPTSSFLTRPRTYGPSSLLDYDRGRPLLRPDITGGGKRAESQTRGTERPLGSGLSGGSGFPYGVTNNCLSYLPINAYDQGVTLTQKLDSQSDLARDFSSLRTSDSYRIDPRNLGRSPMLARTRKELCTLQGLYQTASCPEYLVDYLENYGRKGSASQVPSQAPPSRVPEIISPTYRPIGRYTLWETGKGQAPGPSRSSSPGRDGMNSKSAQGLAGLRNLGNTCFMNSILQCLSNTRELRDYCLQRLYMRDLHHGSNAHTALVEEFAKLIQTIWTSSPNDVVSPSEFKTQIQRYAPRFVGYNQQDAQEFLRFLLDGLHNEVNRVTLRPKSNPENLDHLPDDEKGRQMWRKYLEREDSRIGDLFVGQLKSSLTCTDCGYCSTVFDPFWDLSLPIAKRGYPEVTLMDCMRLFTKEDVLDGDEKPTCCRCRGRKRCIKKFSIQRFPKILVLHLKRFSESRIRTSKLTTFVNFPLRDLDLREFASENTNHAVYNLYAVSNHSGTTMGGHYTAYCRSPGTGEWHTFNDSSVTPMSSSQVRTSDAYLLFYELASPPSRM", "experiment": "Ub-rhodamine 110 based assay for inhibitors Ubiquitin-specific Protease USP2a; further: nearly all actives have a fitted effect of over 50% in size", "conditions": "USP2a Ub-rhodamine110 cleavage, fluorescence; series mostly up to 38.3 µM", "outline": "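5 nM USP2a preincubated with compounds for 30 min at RT in 20 mM Tris-HCl pH 8.0, 2 mM CaCl2, 2 mM beta-mercaptoethanol, 0.05% CHAPS. Cleavage of 150 nM Ub-rhodamine 110 read kinetically (Ex 485/Em 531) for 7 min.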", "values": [
      {"smiles": "NS(=O)(=O)c1ccc(NC(=O)/C=C/c2cn(-c3ccccc3)nc2-c2cccc(Cl)c2)cc1", "Potency": "8.91 µM (active)"},
      {"smiles": "Cc1ccc(S(=O)(=O)N2[C@@H](c3ccc(Cl)cc3)C(C(=O)O)=CC[C@H]2c2ccc(C(C)C)cc2)cc1", "Potency": "10 µM (active)"},
      {"smiles": "Cc1ccc(N2CCN(C(=O)CCc3nc4ccccc4[nH]3)CC2)c(C)c1", "Potency": "inactive"},
      {"smiles": "CC(=O)c1c(N2CCCC2)[nH]c(-c2ccccc2)nc1=S", "Potency": "inactive"},
      {"smiles": "O=C(NCCOC(=O)c1ccccc1C(=O)OCCNC(=O)c1cccnc1)c1cccnc1", "Potency": "inactive"},
      {"smiles": "O=C(CSc1ncn[nH]1)Nc1ccc(Br)cc1F", "Potency": "inactive"},
      {"smiles": "C#CCOCCOCCOCCNc1nc(N2CCN(C(=O)CCCCCCCCCCNC(=O)Cn3cc(CCCCCN)nn3)CC2)nc(N2CCN(C(=O)CCCCCCCCCCNC(=O)[C@H]([C@@H](C)CC)n3cc(CCCCCN)nn3)CC2)n1", "Potency": "inactive"},
      {"smiles": "Cc1ccc([C@H]2C(C(=O)O)=CC[C@@H](c3ccc(Cl)cc3)N2S(=O)(=O)c2ccc(C)cc2)cc1", "Potency": "11.2 µM (active)"},
      {"smiles": "COc1cccc(NC(=O)Cc2ccccc2)c1", "Potency": "inactive"},
      {"smiles": "Cc1ccc(SCC(=O)NCC(C)C)cc1", "Potency": "inactive"},
      {"smiles": "COc1ccc2[nH]c(=O)c(CN(C3CCCCC3)C(c3nnnn3Cc3ccco3)C(C)C)cc2c1", "note": "(stereo not given)", "Potency": "3.98 µM (active)"},
      {"smiles": "O=c1oc2c(CN3CCCCC3)c(O)ccc2c2c1CCCCC2", "Potency": "inactive"},
      {"smiles": "O=c1oc2ccccc2n1Cn1c(=O)oc2ccccc21", "Potency": "inactive"},
      {"smiles": "Oc1ccc(/C=N/NC(=S)N/N=C/c2ccc(O)cc2)cc1", "Potency": "inactive"},
      {"smiles": "O=C(Oc1ccccc1C(=O)Nc1ccccc1)c1ccccc1Br", "Potency": "inactive"},
      {"smiles": "C=CCOc1cccc(C2C(C(=O)c3ccco3)=C(O)C(=O)N2CCN(CC)CC)c1", "note": "(stereo not given)", "Potency": "inactive"},
      {"smiles": "O=C(C[n+]1ccc(C(=O)N/N=C/c2ccc(OCc3ccccc3)cc2)cc1)c1ccccc1", "Potency": "8.91 µM (active)"},
      {"smiles": "COc1ccc(Cl)cc1S(=O)(=O)Nc1cccc(C(=O)O)c1", "Potency": "inactive"},
      {"smiles": "CCCCC(OC(=O)c1cc2occc2n1C)C(=O)NCC1CCCO1", "note": "(stereo not given)", "Potency": "inactive"},
      {"smiles": "O=C(OCc1ccccc1)C1CCCN1C(=O)c1cccs1", "note": "(stereo not given)", "Potency": "inactive"},
      {"smiles": "Cc1ccc(S(=O)(=O)N2[C@@H](c3ccc(C(C)(C)C)cc3)C(C(=O)O)=CC[C@H]2c2cccc(Cl)c2)cc1", "Potency": "5.62 µM (active)"},
      {"smiles": "Cc1c(C(=O)NCc2c(F)cc(F)cc2F)oc2ccc(S(=O)(=O)N3CCOCC3)cc12", "Potency": "inactive"},
      {"smiles": "COc1cccc(NC(=O)c2ccccc2-c2nc(-c3cccc(C)c3)no2)c1", "Potency": "inactive"},
      {"smiles": "Cc1cc(NC(=O)c2cccc(S(=O)(=O)N(C)C)c2)n(-c2ccccn2)n1", "Potency": "inactive"},
      {"smiles": "NC1=NC2(CCC(c3ccccc3)CC2)n2c(nc3ccccc32)N1", "note": "(stereo not given)", "Potency": "inactive"},
      {"smiles": "COC(=O)c1c(NC(=O)c2cccnc2)sc(C)c1C", "Potency": "inactive"},
      {"smiles": "Cc1ccc(C(=O)Oc2coc(CSc3nnc(NC(=O)c4cccs4)s3)cc2=O)cc1", "Potency": "11.2 µM (active)"},
      {"smiles": "O=C(Nc1ccc(N2CCCC2)cc1)C(c1ccccc1)c1ccccc1", "Potency": "inactive"},
      {"smiles": "O=C(CSc1nc2ccccc2s1)NCCCN1CCOCC1", "Potency": "inactive"},
      {"smiles": "CC(OC(=O)CN(C)S(=O)(=O)c1ccc(Cl)cc1)C(=O)Nc1ccc(N2CCOCC2)cc1", "note": "(stereo not given)", "Potency": "inactive"},
      {"smiles": "Cc1ccc(NC(=O)Cn2nc(C)c3ccccc3c2=O)cc1F", "Potency": "inactive"},
      {"smiles": "CCCOc1ccc(N2C(=O)CC(NCCc3ccc(S(N)(=O)=O)cc3)C2=O)cc1", "note": "(stereo not given)", "Potency": "inactive"},
      {"smiles": "Cc1ccc(C=Nc2ccccc2C(N)=O)cc1", "Potency": "inactive"},
      {"smiles": "O=C(CCSCc1ccc(Cl)cc1)NCCc1ccccc1", "Potency": "inactive"},
      {"smiles": "Cc1ccc(C(=O)c2coc3c2C(=O)C(=O)c2ccccc2-3)cc1", "Potency": "inactive"},
      {"smiles": "COc1ccc(-c2nc(C#N)c(NCC3CCCO3)o2)cc1OC", "note": "(stereo not given)", "Potency": "inactive"},
      {"smiles": "CCNC1=C(Cl)C(=O)c2ccccc2C1=O", "Potency": "inactive"},
      {"smiles": "Cc1cc(NS(=O)(=O)c2ccc(Nc3nc(-c4ccc(C)c(C)c4)cs3)cc2)no1", "Potency": "10 µM (active)"},
      {"smiles": "C=CCn1c(N)c(C(=O)NCc2cccnc2)sc1=S", "Potency": "inactive"},
      {"smiles": "CC(C)C(=O)Nc1ccc(C(=O)N2CCCCCC2)cc1", "Potency": "inactive"}
    ]}
  ]
}
